Columns and labels:
[1] = molecular target: RAF proto-oncogene serine/threonine-protein kinase (Homo sapiens) (UniProt P04049); details: at 1 µM;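 note: values are the mean percent inhibition of CRAF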
[2] = molecular target: T1, Interleukin-1 receptor-associated kinase 4 (Homo sapiens) (UniProt Q9NWZ3); details: at 0.1 µM
T1 sequence (whole entry): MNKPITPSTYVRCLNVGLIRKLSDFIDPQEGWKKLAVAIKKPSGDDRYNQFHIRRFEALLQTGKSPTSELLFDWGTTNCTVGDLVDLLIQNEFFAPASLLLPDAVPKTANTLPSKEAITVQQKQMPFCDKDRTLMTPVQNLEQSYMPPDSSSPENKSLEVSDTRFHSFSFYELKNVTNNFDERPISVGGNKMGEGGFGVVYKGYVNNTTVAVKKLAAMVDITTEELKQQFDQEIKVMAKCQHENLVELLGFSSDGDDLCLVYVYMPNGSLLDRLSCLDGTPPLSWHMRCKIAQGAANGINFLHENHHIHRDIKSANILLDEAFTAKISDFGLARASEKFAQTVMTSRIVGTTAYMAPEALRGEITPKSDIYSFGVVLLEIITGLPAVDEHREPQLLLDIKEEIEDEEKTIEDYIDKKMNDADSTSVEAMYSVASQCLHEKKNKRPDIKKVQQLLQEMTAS

[3] = molecular target: T1, Interleukin-1 receptor-associated kinase 4 (Homo sapiens); details: at 1 µM
[4] = molecular target: Leucine-rich repeat serine/threonine-protein kinase 2 (Homo sapiens) (UniProt Q5S007); details: at 0.1 µM
[5] = molecular target: Leucine-rich repeat serine/threonine-protein kinase 2 (Homo sapiens) (UniProt Q5S007); details: at 1 µM
[6] = test system: Leucine-rich repeat serine/threonine-protein kinase 2 (Homo sapiens), Q5S007 [G2019S]; details: at 0.1 µM
[7] = test system: Leucine-rich repeat serine/threonine-protein kinase 2 (Homo sapiens), Q5S007 [G2019S]; details: at 1 µM

Leucine-rich repeat serine/threonine-protein kinase 2 (Homo sapiens), Q5S007 [G2019S], sequence (Q5S007 whole entry G2019S): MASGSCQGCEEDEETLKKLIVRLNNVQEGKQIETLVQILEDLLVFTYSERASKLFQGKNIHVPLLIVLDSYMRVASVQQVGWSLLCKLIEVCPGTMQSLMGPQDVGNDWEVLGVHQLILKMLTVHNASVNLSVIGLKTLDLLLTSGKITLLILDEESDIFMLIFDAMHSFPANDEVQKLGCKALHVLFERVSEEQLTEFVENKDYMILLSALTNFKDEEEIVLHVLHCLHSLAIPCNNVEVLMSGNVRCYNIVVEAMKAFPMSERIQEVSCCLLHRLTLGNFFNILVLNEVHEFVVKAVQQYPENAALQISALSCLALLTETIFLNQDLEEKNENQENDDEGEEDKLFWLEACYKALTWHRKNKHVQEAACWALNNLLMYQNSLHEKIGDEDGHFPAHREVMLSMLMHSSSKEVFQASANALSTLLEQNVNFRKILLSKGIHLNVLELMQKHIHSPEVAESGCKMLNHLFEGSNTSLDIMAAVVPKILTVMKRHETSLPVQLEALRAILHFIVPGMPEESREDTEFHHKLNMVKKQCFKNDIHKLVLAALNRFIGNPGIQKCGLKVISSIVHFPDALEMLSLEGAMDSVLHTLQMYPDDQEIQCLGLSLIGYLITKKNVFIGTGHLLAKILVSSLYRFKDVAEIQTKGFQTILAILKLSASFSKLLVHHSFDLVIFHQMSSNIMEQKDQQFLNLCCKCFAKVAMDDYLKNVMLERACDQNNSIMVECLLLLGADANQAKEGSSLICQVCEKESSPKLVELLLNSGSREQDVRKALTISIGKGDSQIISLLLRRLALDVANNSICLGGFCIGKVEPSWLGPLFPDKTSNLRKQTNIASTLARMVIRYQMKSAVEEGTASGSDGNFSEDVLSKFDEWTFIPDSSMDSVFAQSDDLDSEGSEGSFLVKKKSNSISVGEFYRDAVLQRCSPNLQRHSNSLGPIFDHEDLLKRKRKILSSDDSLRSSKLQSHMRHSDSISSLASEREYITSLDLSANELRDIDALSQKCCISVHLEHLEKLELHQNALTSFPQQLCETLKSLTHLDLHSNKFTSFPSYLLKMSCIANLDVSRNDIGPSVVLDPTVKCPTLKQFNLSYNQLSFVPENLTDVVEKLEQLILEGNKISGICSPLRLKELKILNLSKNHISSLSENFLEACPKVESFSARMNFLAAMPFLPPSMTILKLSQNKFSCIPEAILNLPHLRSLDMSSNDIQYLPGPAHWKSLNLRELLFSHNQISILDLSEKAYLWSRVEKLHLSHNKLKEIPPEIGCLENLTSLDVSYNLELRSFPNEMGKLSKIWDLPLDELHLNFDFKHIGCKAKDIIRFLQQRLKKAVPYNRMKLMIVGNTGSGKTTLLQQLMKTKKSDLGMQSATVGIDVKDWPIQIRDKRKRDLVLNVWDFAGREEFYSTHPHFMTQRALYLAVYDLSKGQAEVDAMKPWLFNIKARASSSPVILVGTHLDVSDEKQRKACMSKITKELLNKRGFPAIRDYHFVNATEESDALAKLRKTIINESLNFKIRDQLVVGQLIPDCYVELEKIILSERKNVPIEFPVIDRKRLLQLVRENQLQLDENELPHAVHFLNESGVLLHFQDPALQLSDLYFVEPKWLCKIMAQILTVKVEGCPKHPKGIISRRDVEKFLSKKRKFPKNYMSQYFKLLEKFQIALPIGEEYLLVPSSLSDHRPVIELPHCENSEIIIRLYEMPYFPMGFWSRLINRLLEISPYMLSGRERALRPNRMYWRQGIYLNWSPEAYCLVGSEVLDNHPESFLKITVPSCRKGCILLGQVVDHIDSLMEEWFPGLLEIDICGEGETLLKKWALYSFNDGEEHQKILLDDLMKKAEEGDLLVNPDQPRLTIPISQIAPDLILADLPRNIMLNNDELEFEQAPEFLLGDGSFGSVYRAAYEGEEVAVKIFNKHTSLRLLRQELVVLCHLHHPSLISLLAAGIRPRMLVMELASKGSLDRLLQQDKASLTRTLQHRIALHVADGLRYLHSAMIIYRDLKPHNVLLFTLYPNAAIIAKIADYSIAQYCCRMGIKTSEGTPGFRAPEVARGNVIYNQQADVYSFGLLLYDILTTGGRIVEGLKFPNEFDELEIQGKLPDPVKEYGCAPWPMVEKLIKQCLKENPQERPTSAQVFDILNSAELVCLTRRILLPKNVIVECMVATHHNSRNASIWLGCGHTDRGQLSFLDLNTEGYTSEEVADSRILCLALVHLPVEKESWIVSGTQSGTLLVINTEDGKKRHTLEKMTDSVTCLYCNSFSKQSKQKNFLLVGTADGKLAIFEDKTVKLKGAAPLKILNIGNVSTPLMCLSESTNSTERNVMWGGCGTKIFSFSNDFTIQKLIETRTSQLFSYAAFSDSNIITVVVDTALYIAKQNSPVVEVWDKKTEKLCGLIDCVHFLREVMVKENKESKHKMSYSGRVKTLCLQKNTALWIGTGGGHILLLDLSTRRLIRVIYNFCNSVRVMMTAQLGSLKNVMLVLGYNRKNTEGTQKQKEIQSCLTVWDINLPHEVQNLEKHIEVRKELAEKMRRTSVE
Leucine-rich repeat serine/threonine-protein kinase 2 (Homo sapiens), sequence (Q5S007 whole entry): as the sequence (Q5S007 whole entry G2019S) above, with S2019G counted along it
RAF proto-oncogene serine/threonine-protein kinase (Homo sapiens), sequence (P04049 whole entry): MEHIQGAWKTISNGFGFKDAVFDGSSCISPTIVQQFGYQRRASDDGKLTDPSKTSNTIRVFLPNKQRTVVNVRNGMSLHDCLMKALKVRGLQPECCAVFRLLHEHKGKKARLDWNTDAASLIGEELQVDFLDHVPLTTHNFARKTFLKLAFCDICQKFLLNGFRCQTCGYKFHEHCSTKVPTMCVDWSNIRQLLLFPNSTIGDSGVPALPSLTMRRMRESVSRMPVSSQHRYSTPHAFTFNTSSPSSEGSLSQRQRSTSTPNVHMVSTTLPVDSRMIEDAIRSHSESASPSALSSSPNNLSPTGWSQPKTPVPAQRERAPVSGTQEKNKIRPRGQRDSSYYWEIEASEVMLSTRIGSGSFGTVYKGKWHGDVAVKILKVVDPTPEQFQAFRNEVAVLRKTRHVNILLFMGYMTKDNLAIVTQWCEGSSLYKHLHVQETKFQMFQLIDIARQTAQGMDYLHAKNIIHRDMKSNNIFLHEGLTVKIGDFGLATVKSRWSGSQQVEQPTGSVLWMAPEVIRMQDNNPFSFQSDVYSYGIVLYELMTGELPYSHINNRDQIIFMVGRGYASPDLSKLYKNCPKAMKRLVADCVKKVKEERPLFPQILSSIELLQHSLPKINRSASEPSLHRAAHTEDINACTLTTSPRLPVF

SMILES	inhibition [1] [%]	inhibition [2] [%]	inhibition [3] [%]	inhibition [4] [%]	inhibition [5] [%]	inhibition [6] [%]	inhibition [7] [%]
CN1CCN(C(=O)c2ccc(NC(=O)Nc3ccc(N(C)c4ccnc(Nc5ccc(CS(C)(=O)=O)cc5)n4)cc3)cc2)CC1	-0.88	0.32	0.52	13.7	21.2	15.2	50.9
CS(=O)(=O)Nc1cccc(-c2ccc3c(NC(=O)C4CC4)n[nH]c3c2)c1	16.5	4.95	0.25	1.1	5.23	2.67	5.19
Cc1ccc(C(=O)NC2CC2)cc1-c1ccc2[nH]ncc2c1	-2.56	-1.84	-0.57	-0.67	2.87	1.11	4.33
CCS(=O)(=O)c1ccc(OC)c(Nc2nccc(N(C)c3ccc4c(C)n[nH]c4c3)n2)c1	3.08	1.47	1.99	5.36	22.5	8.48	27.3
Nc1nccc(-c2c(-c3ccc(F)cc3)ncn2CCCN2CCOCC2)n1	2.86	3.35	2.13	1.92	1.82	2.45	2.14
NS(=O)(=O)c1ccc(N/N=C2\C(=O)Nc3ccc(Cl)cc32)cc1	-2.46	1.38	1.48	3.85	14.7	10.2	49.5
O=C1Nc2ccc(-c3cccnc3)cc2C1=Cc1cc(Br)c(O)c(Br)c1	21.8	-1.88	4.22	23.2	22.3	47.2	61.3
COc1cccc(-n2ncc3c(N/N=C/c4ccc(C)cc4)ncnc32)c1	0.4	2.16	4.05	10.2	18.8	11.3	27.9
CC(C)c1ccc2c(c1)NC(=O)/C2=N/Nc1ccc(S(N)(=O)=O)cc1	-0.41	0.36	0.49	-0.37	9.75	2.27	11.5
[O-][S+]1CCN(Cc2ccc(-c3ccc4ncnc(Nc5ccc(OCc6ccccc6)c(Cl)c5)c4c3)o2)CC1	-0.7	0.32	0.82	1.07	2.89	4.21	4.96
CS(=O)(=O)CCNCc1nc(-c2ccc3ncnc(Nc4ccc(OCc5cccc(C(F)(F)F)c5)cc4)c3c2)cs1	-1.38	0.78	1.16	1.09	6.41	3.12	5.01
CN(C)C(=O)O[C@H]1CN[C@H](C#Cc2cc3ncnc(Nc4ccc(OCc5cccc(F)c5)c(Cl)c4)c3s2)C1	5.68	-3.18	1.16	1.64	2.05	4.13	6.83
Cc1cc(-c2ccccn2)cc(C)c1/C=C/c1cncc(-c2nn[nH]n2)c1	0.84	1.97	2.42	1.5	10.7	3.32	8.55
CC(C)c1ccc(Nc2nccc(-c3cnn4ncccc34)n2)cc1	2.26	-2.06	1.84	9.89	17.9	11.6	44.5
N#Cc1c(NC(=O)c2ccccc2F)sc2c1CCCC2	-0.64	-1.41	-0.41	1.84	1.84	2.14	3.2
COc1cc(Nc2nccc(-c3cnn4ncccc34)n2)cc(OC)c1	10.1	5.71	18.6	18.7	24.4	22.1	62.9
NS(=O)(=O)c1ccc(-c2cc3ccncc3cc2OCc2ccccc2)cc1	1.99	-1.18	1.31	2.38	7.53	1.82	8.17

SMILES	inhibition [1] [%]	inhibition [2] [%]	inhibition [3] [%]	inhibition [4] [%]	inhibition [5] [%]	inhibition [6] [%]	inhibition [7] [%]
O=S(=O)(CCOCc1ccc(-c2ccc3ncnc(Nc4ccc(OCc5cccc(F)c5)c(Cl)c4)c3c2)o1)c1ccccc1	-1.29	0.22	0.93	4.19	9.06	6.55	10.3
COC(=O)c1cncc(/C=C/c2c(C)cc(O)cc2C)c1	-7.11	-4.61	1.8	1.53	6.87	2.83	9.71
COc1ccc(-c2nn3ncccc3c2-c2ccnc(Nc3cccc(C(F)(F)F)c3)n2)cc1	-0.7	2.1	1.92	2.5	2.68	2.73	-0.13
CN(C)C(=O)O[C@@H]1CN[C@@H](C#Cc2cc3ncnc(Nc4ccc(OCc5cccc(F)c5)c(Cl)c4)c3s2)C1	–	2.83	0.5	0.07	0.34	1.22	4.14
c1ccc(Nc2ncc(-c3ccccc3)o2)cc1	0.56	2.02	2.65	1.16	4.27	3.18	8.98
OCc1ccc(-c2nc(-c3ccccn3)c(-c3ccc4c(c3)OCO4)[nH]2)cc1	-7.97	-4.02	2.42	4.19	6.97	5.62	9.65
COc1cc2ncn(-c3cc(OCc4ccccc4S(C)(=O)=O)c(C#N)s3)c2cc1OC	2.83	-0.58	10.8	25.5	83.7	60.4	61.8
Cc1ccc(NC(=O)CC2CC2)cc1-c1ccc(C(=O)NCC2CC2)cc1	2.03	-2.97	2.2	2.09	7.62	3.23	6.82
NS(=O)(=O)c1cccc(Nc2cc(-c3ccc(F)cc3)n[nH]2)c1	-8.3	-1.86	1.25	4.6	10.5	5.16	12.2
CN(c1ccc(NC(=O)Nc2ccc(OC(F)(F)F)cc2)cc1)c1ccnc(Nc2cccc(S(N)(=O)=O)c2)n1	-4.06	1.26	2.86	4.25	27.6	3.86	17.2
NS(=O)(=O)c1cccc(-c2cc3ccncc3cc2OCc2ccccc2)c1	0.71	1.17	2.26	4.42	8.85	4.16	8.74
CN(C)c1cc2c(Nc3ccc4c(cnn4Cc4ccccc4)c3)ncnc2cn1	7.17	3.11	1.57	3.31	9.07	3.44	8.03
Cc1ccc(O)cc1Nc1ccnc2ccc(S(C)(=O)=O)cc12	9.12	4.59	3.6	4.8	18.7	12.5	48
Cc1ccc2c(c1)/C(=N/Nc1ccc(S(N)(=O)=O)cc1)C(=O)N2	–	2.09	-0.03	6.44	13.1	9.36	46.2
C[C@@H](Oc1cc(-n2cnc3ccc(OC[C@@H](O)CO)cc32)sc1C(N)=O)c1ccccc1Cl	5.77	1.29	-0.05	3.25	17.3	5.39	28.7
COc1ccc2ncnc(Nc3ccc(OCc4ccccc4)cc3)c2c1	–	3.13	0.86	1.61	4.95	2.19	13.1
ON=C1CCc2cc(-c3nc(C4CCNCC4)[nH]c3-c3ccncc3)ccc21	10.2	4	-0.27	1.51	2.68	0.74	4.07
